Assay results reported in PubChem BioAssay (NCI).
Compounds without any hit were thinned out: in the full panel of roughly 79,000, 15% have a hit. A number with no mark means an inactive call. The source made the active and inactive calls. No stated cut-off is given here; in the data, active means growth inhibition above about 70%; inactive means the rest.

assay: NCI Yeast Anticancer Drug Screen. Data for the mlh1 rad18 strain (AID 175); details: S. cerevisiae mlh1 rad18 strain growth inhibition; at 5.0 µM (retest, dose inferred, filed as 0.5); active compounds read high
Summary of the method: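 Growth inhibition of the yeast strain was measured after compound exposure and expressed relative to vehicle-treated controls. The strain carries defined defects in DNA damage repair.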

SMILES | growth inhibition
CCCCCCCCc1ccc2c3ccccc3c3ccccc3c2c1 | 23%
O=C1C(=O)c2ccc(Br)cc2C(O)=C1C(c1ccccc1)c1ccccc1 | 28%
CN(C)Cc1ccc2[nH]c3c(c2c1)CCCC3 | 28%
COc1ccc(NC(=O)Nc2ccc(Cl)cc2)nn1 | -7%
CO/N=C/c1cc(NC(=S)c2ccoc2C)ccc1Cl | -23%
O=C(Sc1c(-c2ccccc2)c(=O)n(-c2ccccc2)c(=S)n1-c1ccccc1)c1cccs1 | 66%
O=C1/C(=C/c2ccc(F)cc2)CNC/C1=C\c1ccc(F)cc1 | 16%
O=c1cc2cccccc-2cc1O | -130%
Oc1c(Br)cc(Br)cc1-c1ccccc1 | -8%
C(=[CH]/[Sn]([c]1ccccc1)([c]1ccccc1)[c]1ccccc1)/c1ccccc1 | 97% (active)
CCCCCCCCCN1CCNC1=S | 0%
O=C1C/C(=C\c2ccccc2)C(=O)c2ccccc2N1 | -18%
CN(C)C(=O)Nc1ccc(Cc2ccc(NC(=O)N(C)C)cc2)cc1 | -33%
C=C1CC(C)(COc2ccc3c(C)c(Cl)c(=O)oc3c2)OC1=O (stereo not given) | 8%
CC[C@@]1(OP(=O)(O)O)C(=O)OCc2c1cc1n(c2=O)Cc2cc3ccccc3nc2-1 | 49%
O=S(=O)(Sc1ccccc1)C(c1ccccc1)c1ccccc1 | 4%
CCOC(=O)c1c(N)sc2c1CCCCC2 | -142%
CCCCCCCCCCCCCCNCCN | 25%
CCCN(CCC)CCNc1ccc(C)c2sc3ccccc3c(=O)c12 | 31%
CC1CC2(C)ON=C(c3ccccc3)N2c2ccccc2S1 (stereo not given) | 4%

SMILES | growth inhibition
COc1ccc(N=NN2CCCC2)cc1 | 14%
S=C(Nc1ccccc1)NC1CC2C=CC1CC2 (stereo not given) | -4%
C=CCOC(=O)C(O)C(CC)CCCCC (stereo not given) | 17%
NC(=O)c1ccccc1C(=O)O | -5%
CS(=O)(=O)c1cc(=O)c2ccccc2s1 | 17%
O=C([O][Sb]([O]C(=O)C(Cl)(Cl)Cl)([c]1ccccc1)([c]1ccccc1)[c]1ccccc1)C(Cl)(Cl)Cl | 3%
CCCCCCCCCCCCCCCCCCOP(=O)([O-])OCC[N+](C)(C)C | 10%
Nc1ccc(SCCCc2c(N)nc(N)nc2N)cc1 | 6%
O=C1C=CC(=O)c2c1cc1ccccc1c2O | 19%
CCN(CC)CC(O)CNc1ccc(NCC(O)CCl)c2c1C(=O)c1ccccc1C2=O (stereo not given) | 99% (active)
N#Cc1c(N)nc2c(N=Nc3ccccc3)c(N)nn2c1Nc1ccccc1 | -4%
CC(O)c1c2ccccc2cc2ccccc12 (stereo not given) | -13%
Cc1ccccc1NC(=O)C1C(=O)N(c2ccccc2C)C(=O)/C1=N/O (stereo not given) | -1%
O=Cc1ccc(-c2nccc3c2[nH]c2ccccc23)o1 | 21%
C=CC(C)(CCC=C(C)C)OC(=O)Nc1ccccc1 (stereo not given) | -2%
Oc1ccc(-c2nnc(-c3ccc(Cl)cc3Cl)o2)cc1 | -2%
C/C=C1\CC(C)(CC)C(C#N)(C#N)C(N)=C1C#N (stereo not given) | 0%
Cc1nc(-c2ccccc2)nc2c1nc(C(C)C)n2Nc1ccccc1 | -4%
Cc1csc2c1C(=O)c1ccsc1C2=O | 65%
COc1cc(Nc2ccc(Oc3ccc(O)cc3)cc2)c2ncccc2c1 | 14%

same assay, conditions: S. cerevisiae mlh1 rad18 strain growth inhibition; at 50.0 µM (retest, dose inferred, filed as 5.0); active compounds read high

SMILES | growth inhibition
CCCCCCCCc1ccc2c3ccccc3c3ccccc3c2c1 | 6%
O=C1C(=O)c2ccc(Br)cc2C(O)=C1C(c1ccccc1)c1ccccc1 | 69%
CN(C)Cc1ccc2[nH]c3c(c2c1)CCCC3 | 93% (active)
COc1ccc(NC(=O)Nc2ccc(Cl)cc2)nn1 | 3%
CO/N=C/c1cc(NC(=S)c2ccoc2C)ccc1Cl | -14%
O=C(Sc1c(-c2ccccc2)c(=O)n(-c2ccccc2)c(=S)n1-c1ccccc1)c1cccs1 | 95% (active)
O=C1/C(=C/c2ccc(F)cc2)CNC/C1=C\c1ccc(F)cc1 | 53%
O=c1cc2cccccc-2cc1O | 95% (active)
Oc1c(Br)cc(Br)cc1-c1ccccc1 | 99% (active)
C(=[CH]/[Sn]([c]1ccccc1)([c]1ccccc1)[c]1ccccc1)/c1ccccc1 | 84% (active)
CCCCCCCCCN1CCNC1=S | 61%
O=C1C/C(=C\c2ccccc2)C(=O)c2ccccc2N1 | 18%
CN(C)C(=O)Nc1ccc(Cc2ccc(NC(=O)N(C)C)cc2)cc1 | -56%
C=C1CC(C)(COc2ccc3c(C)c(Cl)c(=O)oc3c2)OC1=O (stereo not given) | 97% (active)
CC[C@@]1(OP(=O)(O)O)C(=O)OCc2c1cc1n(c2=O)Cc2cc3ccccc3nc2-1 | 86% (active)
O=S(=O)(Sc1ccccc1)C(c1ccccc1)c1ccccc1 | 72% (active)
CCOC(=O)c1c(N)sc2c1CCCCC2 | -88%
CCCCCCCCCCCCCCNCCN | 29%
CCCN(CCC)CCNc1ccc(C)c2sc3ccccc3c(=O)c12 | 99% (active)
CC1CC2(C)ON=C(c3ccccc3)N2c2ccccc2S1 (stereo not given) | 98% (active)

SMILES | growth inhibition
COc1ccc(N=NN2CCCC2)cc1 | 33%
S=C(Nc1ccccc1)NC1CC2C=CC1CC2 (stereo not given) | -13%
C=CCOC(=O)C(O)C(CC)CCCCC (stereo not given) | 92% (active)
NC(=O)c1ccccc1C(=O)O | 5%
CS(=O)(=O)c1cc(=O)c2ccccc2s1 | 99% (active)
O=C([O][Sb]([O]C(=O)C(Cl)(Cl)Cl)([c]1ccccc1)([c]1ccccc1)[c]1ccccc1)C(Cl)(Cl)Cl | 79% (active)
CCCCCCCCCCCCCCCCCCOP(=O)([O-])OCC[N+](C)(C)C | 99% (active)
Nc1ccc(SCCCc2c(N)nc(N)nc2N)cc1 | 32%
O=C1C=CC(=O)c2c1cc1ccccc1c2O | 97% (active)
CCN(CC)CC(O)CNc1ccc(NCC(O)CCl)c2c1C(=O)c1ccccc1C2=O (stereo not given) | 99% (active)
N#Cc1c(N)nc2c(N=Nc3ccccc3)c(N)nn2c1Nc1ccccc1 | 55%
CC(O)c1c2ccccc2cc2ccccc12 (stereo not given) | 85% (active)
Cc1ccccc1NC(=O)C1C(=O)N(c2ccccc2C)C(=O)/C1=N/O (stereo not given) | -2%
O=Cc1ccc(-c2nccc3c2[nH]c2ccccc23)o1 | 25%
C=CC(C)(CCC=C(C)C)OC(=O)Nc1ccccc1 (stereo not given) | 24%
Oc1ccc(-c2nnc(-c3ccc(Cl)cc3Cl)o2)cc1 | 76% (active)
C/C=C1\CC(C)(CC)C(C#N)(C#N)C(N)=C1C#N (stereo not given) | -9%
Cc1nc(-c2ccccc2)nc2c1nc(C(C)C)n2Nc1ccccc1 | 37%
Cc1csc2c1C(=O)c1ccsc1C2=O | 99% (active)
COc1cc(Nc2ccc(Oc3ccc(O)cc3)cc2)c2ncccc2c1 | 59%
